# A number with no mark means an inactive call. The source made the active and inactive calls. Rule as the data show it, unless noted: active = inhibition above about 42%; inactive = the rest.
# How the values were obtained:
# [1] = StAR promoter reporter inhibitors, counter-screen for LRH-1 inverse agonist project, cell-based, luminescence, high throughput (AID 651611; in the data active = inhibition above about 28%); details: StAR promoter luciferase reporter counterscreen, at 3.6 µM, stronger effect = higher value
# [2] = molecular target: Nuclear receptor subfamily 5 group A member 2 (Homo sapiens) (UniProt O00482); assay: LRH-1 (NR5A2) inverse agonists, retest, confirmation, cell-based, luminescence (AID 651613); details: cell-based LRH-1 luciferase reporter, inverse agonism; at 3.6 µM; stronger effect = higher value;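 also: HEK293T cells co-transfected with LRH-1 and StAR promoter luciferase reporter; 0% = vehicle wells and 100% = parental cells lacking receptor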
# [3] = molecular target: Steroidogenic factor 1 (Homo sapiens) (UniProt Q13285); assay: SF1 (NR5A1) inverse agonists, counter-screen for LRH-1 inverse agonist project, cell-based, luminescence, high throughput (AID 651614; in the data active = inhibition above about 44%;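 also: cells cotransfected with StAR promoter reporter and SF1 expression vector; 0% = vehicle on cells with receptor and 100% = vehicle on cells lacking receptor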); details: cell-based SF1 luciferase reporter, at 3.6 µM, stronger effect = higher value
# [4] = VP16 transactivation reporter inhibitors, counter-screen for LRH-1 inverse agonist project, cell-based, luminescence, high throughput (AID 651615; in the data active = inhibition above about 33%); details: Gal4-VP16 luciferase reporter cells, at 3.6 µM, stronger effect = higher value
# Chain of Nuclear receptor subfamily 5 group A member 2 (Homo sapiens) (O00482 whole entry, looked up): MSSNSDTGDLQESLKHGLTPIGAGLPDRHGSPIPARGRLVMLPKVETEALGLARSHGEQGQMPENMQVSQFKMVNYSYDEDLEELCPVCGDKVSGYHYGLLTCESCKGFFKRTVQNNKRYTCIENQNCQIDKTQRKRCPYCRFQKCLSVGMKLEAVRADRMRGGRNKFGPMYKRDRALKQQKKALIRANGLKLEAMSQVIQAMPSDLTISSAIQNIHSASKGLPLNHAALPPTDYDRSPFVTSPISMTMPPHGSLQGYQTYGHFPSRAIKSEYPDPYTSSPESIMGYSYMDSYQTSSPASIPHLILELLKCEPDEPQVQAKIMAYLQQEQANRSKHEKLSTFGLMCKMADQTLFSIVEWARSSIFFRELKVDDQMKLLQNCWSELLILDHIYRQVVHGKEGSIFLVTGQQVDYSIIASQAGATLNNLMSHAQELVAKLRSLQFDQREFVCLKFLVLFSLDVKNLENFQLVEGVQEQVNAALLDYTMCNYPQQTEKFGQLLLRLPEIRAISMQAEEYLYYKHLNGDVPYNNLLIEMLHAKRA
# Chain of Steroidogenic factor 1 (Homo sapiens) (Q13285 whole entry, looked up, the tested form may be a part): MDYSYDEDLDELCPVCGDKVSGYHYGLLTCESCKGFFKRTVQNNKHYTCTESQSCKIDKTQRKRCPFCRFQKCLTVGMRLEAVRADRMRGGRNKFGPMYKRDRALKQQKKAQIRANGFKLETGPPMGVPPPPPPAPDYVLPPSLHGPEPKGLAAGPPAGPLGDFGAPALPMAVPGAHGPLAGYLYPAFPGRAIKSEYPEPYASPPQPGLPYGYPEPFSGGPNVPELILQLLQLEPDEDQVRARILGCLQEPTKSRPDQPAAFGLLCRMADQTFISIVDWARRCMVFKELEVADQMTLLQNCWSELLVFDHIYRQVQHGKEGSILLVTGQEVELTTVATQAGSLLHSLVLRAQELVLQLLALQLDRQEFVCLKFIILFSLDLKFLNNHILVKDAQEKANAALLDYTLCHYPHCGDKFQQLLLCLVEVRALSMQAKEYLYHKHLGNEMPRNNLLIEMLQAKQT
SMILES,inhibition [1] [%],inhibition [2],inhibition [3],inhibition [4]
COc1ccc(CCNC(=O)c2ccc(CSc3ccc(Cl)cc3)o2)cc1OC,-6.83,28.3%,23.4%,30.3%
OC[C@@H]1CN(Cc2ccc(-c3ccccc3)cc2)C[C@H](n2cnc3c(NC4CCC4)ncnc32)O1,16.5,53.4% (active),60.2% (active),56% (active)
COc1ccc(NC(=O)CN2C(=O)NC3(CCCc4ccccc43)C2=O)c(OC)c1 (stereo unspecified),12.3,50.9% (active),42%,-6.1%
O=C(CSc1ccccn1)Nc1nonc1[N+](=O)[O-],10.8,16.9%,26.5%,-15.1%
Cc1onc(-c2ccccc2Cl)c1-c1nc(-c2ccccn2)no1,17.1,67.3% (active),52.7% (active),7.63%
C=CCNC(=S)N/N=C/c1ccc(N(CC)Cc2ccccc2)cc1,11.4,38.4%,24.4%,6.68%
O=C(CSc1nc2ccccc2c(=O)n1-c1ccc(Cl)c(Cl)c1)Nc1ccc2c(c1)CCC2,-1.82,49.9% (active),37.8%,-40.9%
CC(=O)c1cccc(NC(=O)c2ccc([N+](=O)[O-])o2)c1,25,61.7% (active),61.9% (active),-5.65%
CC1(C)CC(=O)C=C(c2cccs2)C1,0.35,47.2% (active),57.8% (active),6.36%
